Bioassay records as filed in PubChem.
Only some compounds are listed: those with a hit (about 3.5% of all), similar ones and a draw of the others.
Pf apPOL inh = Pf-apPOL inhibitors, biochemical, fluorescence | inhibition, % at 10 µM | AID 1794808, 2022 | Recombinant Pf-apPOL, molecular beacon fluorescence, 1.5 h | 0.25% of 210,000 active | Plasmodium falciparum apicoplast DNA polymerase (apPOL)
mHTT CaM bind = mutant huntingtin-calmodulin interaction inhibitors – biochemical, AlphaScreen, primary screen. P42858. AlphaScreen His-mHTT/GST-CaM binding, luminescence. inhibition, % at 15 µM. 3.6% of 190,000 active
A number is an active result; - = inactive; . = no result given. Cut-off read from the data, not from the text of the source: active = inhibition above about 50%; inactive = the rest.

SMILES | Pf apPOL inh | mHTT CaM bind
O=[N+]([O-])c1ccc(Sc2ccsc2)c([N+](=O)[O-])c1 | . | 69.3
CN(C)Cc1ccc2c(c1)N(C(=O)C(C)(C)C)CCS2 | - | -
COc1ccc(C(=O)NCc2nc3ccccc3n2Cc2ccccc2F)cc1OC | - | 58
COc1ccccc1-n1ccn2cc(-c3ccc(C)cc3)nc2c1=O | - | -
O=C(Nc1nnc(SCc2cccc(C(F)(F)F)c2)s1)c1ccc([N+](=O)[O-])cc1 | - | -
CCNC(=O)c1sc(-c2cccc(C)c2)nc1C | - | -
COc1cc(C)c(C(C)C)cc1S(=O)(=O)NCc1ccco1 | - | -
O=C1C(=O)N(Cc2ccc(F)cc2)c2ccc(Br)cc21 | - | 70.0
Cc1cc(C)c2c(c1)[nH]c1nnc(SCC(=O)N3CCN(c4ccccc4)CC3)nc12 | - | 74.0
COc1ccc(N=Cc2ccc(Br)c([N+](=O)[O-])c2)cc1OC | - | 54
COc1ccc(CNCc2ccc3c(c2)OCO3)cc1Br | - | -
COc1ccc(-n2c(C)ccc2C)cc1Cl | - | 62
Cc1cccc(-n2cc(C3CCN(C(=O)NCc4ccco4)CC3)cn2)c1 | - | -
CCOC(=O)C(=O)NCC(c1ccc2c(c1)OCO2)N1CCOCC1 (stereo not given) | - | -
COc1ccc(OC)c(-c2nc(N=Cc3ccccc3O)sc2C)c1 | - | -
Cc1ccc(C2C(C#N)=C(N)Oc3c2ccc2cccnc32)cc1 (stereo not given) | - | 58
CC(C)CN1CCn2cc(C(=O)N3CCN(c4ccc(F)cc4)CC3)nc2C1 | - | 91
O=[N+]([O-])c1ccccc1-n1ccnc1 | . | -
Cc1ccnc(Nc2nc(C)c(C(=O)N3CCC(C)CC3)s2)c1 | - | -
COc1ccc(NC(=O)COc2ccc(Cl)c(C)c2)cc1 | - | -
Cn1nc(-c2nc(Cc3ccccc3)no2)c2c1CCN(C(=O)c1c(F)cccc1F)C2 | - | -
O=[N+]([O-])c1ccc(C2Nc3ccc(F)cc3C3C=CCC32)cc1 (stereo not given) | - | 91
Fc1ccc(N2CCN(Cc3cccs3)CC2)cc1 | - | -
C=CCn1c(SCC(=O)Nc2ccc(OC)cc2)nnc1C(c1ccccc1)c1ccccc1 | 97.4 | -
COc1ccccc1NC(=O)CSc1ncc(S(=O)(=O)c2ccccc2)c(N)n1 | - | -
SMILES | Pf apPOL inh | mHTT CaM bind
COc1cccc2cc(C(=O)Nc3cccc(N4CCCS4(=O)=O)c3)oc12 | - | -
Cc1ccc(C2CN(S(=O)(=O)c3ccccc3)CCN2C)cc1 (stereo not given) | - | -
O=C(CN1CCN(C(=O)c2ccco2)CC1)Nc1c2c(nc3c1CCC3)CCCC2 | - | -
O=C(c1ccc(F)c(F)c1)N1CCC(n2c(-c3ccco3)nc3cccnc32)C1 (stereo not given) | - | 71
COc1ccc(NC(=O)CC(C)C)cc1N1CCCC1=O | - | -
O=C(Nc1nc(-c2cc([N+](=O)[O-])cs2)cs1)c1cc(-c2ccco2)on1 | - | -
Cc1cc(C)c2nc(C(Cl)(Cl)Cl)[nH]c(=O)c2c1 | - | -
CC(=O)N1CCc2[nH]c3ccc(C(=O)N4CCOCC4)cc3c2C1 | - | -
CC(=O)NCCc1csc(C2CCN(C(=O)Nc3cc(F)ccc3F)CC2)n1 | - | -
CC(=O)N1CCc2[nH]c3ccc(C(=O)N4CCN(CC(C)C)CC4)cc3c2C1 | - | -
CCOc1ccc2c(c1)-c1c(sn(-c3ccc(C(C)C)cc3)c1=S)C(C)(C)N2 | . | 76
NC(=S)NN=Cc1cccc([N+](=O)[O-])c1 | 79 | -
O=C(CCSc1ccccc1)N1CCN(Cc2nc3ccccc3[nH]2)CC1 | - | -
CC(=O)Nc1cc(C(=O)N2CCN(c3cccc(C)c3C)CC2)c2ccc(C)nc2c1 | - | 95
O=C(Nc1cccc(C(F)(F)F)c1)N1CCC(N2CCN(Cc3ccccc3)C2=O)CC1 | - | -
C=CCc1ccccc1OCC(O)CN1CCN(C)CC1 (stereo not given) | - | -
COc1ccc(CC(=O)N2CCN(c3cccc(Cl)c3)CC2)cc1 | - | -
COc1ccc(-c2c(C#N)c(N)nc3sc(C(=O)c4ccc(C)cc4)c(N)c23)cc1 | - | -
N#Cc1nc(COc2ccccc2Cl)oc1NCc1cccnc1 | - | -
COc1cccc(-c2noc(C3CCCN3C(=O)NCc3ccc(C)cc3)n2)c1 (stereo not given) | - | -
CCC(=O)Nc1ccc(Br)c2cccnc12 | - | -
COc1ccc(N=c2oc3c(C)ncc(CO)c3cc2C(=O)Nc2ccccc2)c(OC)c1 | - | -
Cc1ccc(C(c2ccc(C)o2)c2ccccc2Br)o1 | - | -
